Source: the supplement of paper PMC13380429

Assays:
[1] = system: Vero E6 infected with SARS-CoV-2; test: morphology score (similarity to uninfected cells); higher = more like uninfected cells; settings: 24 h
[2] = system: Vero E6 infected with SARS-CoV-2; test: SARS-CoV-2 infection rate relative to infected DMSO; higher = more infection, active = 60 or less; settings: 24 h

Compound	morphology score [1]	SARS-CoV-2 infection rate [2]
Cc1sc(C)c2c1CCC=C2c1c[nH]cn1 (10 µM)	0.165	94% (inactive)
CC(C)C[C@@H](N)C(=O)N[C@H]1C(=O)N[C@@H](CC(N)=O)C(=O)N[C@H]2C(=O)N[C@H]3C(=O)N[C@H](C(=O)N[C@H](C(=O)O)c4cc(O)cc(O)c4-c4cc3ccc4O)[C@H](O)c3ccc(c(Cl)c3)Oc3cc2cc(c3O[C@@H]2O[C@H](CO)[C@@H](O)[C@H](O)[C@H]2O[C@H]2C[C@](C)(N)[C@H](O)[C@H](C)O2)Oc2ccc(cc2Cl)[C@H]1O [norvancomycin] (10 µM)	0.00559	100% (inactive)
CS(=O)(=O)c1cccc(CNc2nc(Nc3ccc4c(c3)CCC(=O)N4)ncc2C(F)(F)F)c1 (0.833333 µM)	0.138	114% (inactive)
N#Cc1nn(-c2c(Cl)cc(C(F)(F)F)cc2Cl)c(N)c1[S+]([O-])C(F)(F)F (stereo not drawn) [fipronil] (10 µM)	0.0672	102% (inactive)
CCC1(C)CC(=O)NC(=O)C1 [bemegride] (10 µM)	0.0851	95.5% (inactive)
O=C(O)c1ccc(N2C(=O)/C(=C/c3ccc(-c4ccc([N+](=O)[O-])cc4)o3)C=C2c2ccccc2)cc1 (10 µM)	0.184	93% (inactive)
CN(C)c1ccc(/C=C2\CCCN=C2c2cccnc2)cc1 [DMAB-anabaseine] (10 µM)	0.121	96.5% (inactive)
O=C(O)CCCCN(CCc1ccccc1OCc1ccc(CCc2ccccc2)cc1)Cc1ccc(C(=O)O)cc1 [cinaciguat] (10 µM)	-0.0659	102% (inactive)
O=C(NCCO)c1cc(C(=O)NCCO)cc(C(=O)NCCO)c1 (10 µM)	0.0411	102% (inactive)
NCCCCCC(=O)O [aminocaproic-acid] (10 µM)	0.136	89.5% (inactive)
CC(=O)O[C@]1(C(C)=O)CC[C@H]2[C@@H]3CCC4=CC(=O)CC[C@]4(C)[C@H]3CC[C@@]21C [hydroxyprogesterone-acetate] (10 µM)	0.0136	104% (inactive)
NCCS(=O)(=O)O [taurine] (10 µM)	0.19	94.5% (inactive)
Cc1ccc(C(C)C)c(O)c1 [thymol] (10 µM)	-0.0243	112% (inactive)
COc1cccc([C@@H](C)NCCCc2ccccc2Cl)c1 [tecalcet] (10 µM)	0.534	50.5% (active)
O=C(CO)[C@@H](O)[C@@H](O)[C@H](O)CO [tagatose] (10 µM)	-0.0178	108% (inactive)
N#Cc1cc(F)cc(-c2nc(-c3ccc(F)cn3)no2)c1 (10 µM)	0.136	89% (inactive)
CNC(=O)[C@H]1O[C@@H](n2cnc3c(NCc4cccc(I)c4)nc(Cl)nc32)[C@H](O)[C@@H]1O (10 µM)	-0.0292	107% (inactive)
NC(=O)CN1CC(O)CC1=O (stereo not drawn) [oxiracetam] (10 µM)	-0.00498	107% (inactive)
CCOc1cc2ncc(C#N)c(Nc3ccc(OCc4cccc(F)c4)c(Cl)c3)c2cc1NC(=O)/C=C/CN(C)C (10 µM)	-0.202	99.5% (inactive)
O=C(CCCN1CCC(O)(c2ccc(Br)cc2)CC1)c1ccc(F)cc1 [bromperidol] (10 µM)	-0.0835	106% (inactive)
COc1cc(S(C)(=O)=O)ccc1Nc1nc2ccc(-c3ccc(NC(=O)[C@H](C)c4ccc(F)cc4)cc3)cn2n1 (10 µM)	-0.122	105% (inactive)
COc1ccccc1NC(=O)OCC1CCN(C(=O)OC(C)(C)C)CC1 (10 µM)	0.0728	97% (inactive)
C=CC(=O)Nc1cccc(Oc2nc(Nc3ccc(N4CCN(C)CC4)cc3OC)ncc2Cl)c1 (0.833333 µM)	-0.0953	115% (inactive)
COC(=O)C1=C(C)NC(C)=C([N+](=O)[O-])[C@@H]1c1ccccc1C(F)(F)F (racemic) (10 µM)	0.192	91.8% (inactive)
CC#CCn1c(N2CCC[C@@H](N)C2)nc2c1c(=O)n(Cc1nc(C)c3ccccc3n1)c(=O)n2C [linagliptin] (10 µM)	-0.0102	110% (inactive)
[I-].[K+] [potassium-iodide] (10 µM)	-0.0371	114% (inactive)
O=C(NC1CCNCC1)c1n[nH]cc1NC(=O)c1c(Cl)cccc1Cl (10 µM)	-0.285	109% (inactive)
CCCCOc1cc(C(=O)OCCN(CC)CC)ccc1N [oxybuprocaine] (10 µM)	0.0894	114% (inactive)
O=C1NS(=O)(=O)c2ccccc21 [saccharin] (10 µM)	-0.085	106% (inactive)
